Compounds with a hit are over-represented: about 4.8% of the library has one in this group of screens.
Mdm2 MdmX PPI: inhibitors of human Mdm2-MdmX association, primary screen, cell-based, luminescence, split luciferase, SaOS-2, uHTS | Protein Mdm4 (Homo sapiens) + E3 ubiquitin-protein ligase Mdm2 (Homo sapiens), … | SaOS-2 split-luciferase Mdm2/MdmX complementation | inhibition, % at 8 µM | 330,000 tested, 3% active | AID 485346, 2010;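 active = inhibition of at least 50% at 8 µM in the primary screen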
Target sequence (O15151 whole entry, looked up): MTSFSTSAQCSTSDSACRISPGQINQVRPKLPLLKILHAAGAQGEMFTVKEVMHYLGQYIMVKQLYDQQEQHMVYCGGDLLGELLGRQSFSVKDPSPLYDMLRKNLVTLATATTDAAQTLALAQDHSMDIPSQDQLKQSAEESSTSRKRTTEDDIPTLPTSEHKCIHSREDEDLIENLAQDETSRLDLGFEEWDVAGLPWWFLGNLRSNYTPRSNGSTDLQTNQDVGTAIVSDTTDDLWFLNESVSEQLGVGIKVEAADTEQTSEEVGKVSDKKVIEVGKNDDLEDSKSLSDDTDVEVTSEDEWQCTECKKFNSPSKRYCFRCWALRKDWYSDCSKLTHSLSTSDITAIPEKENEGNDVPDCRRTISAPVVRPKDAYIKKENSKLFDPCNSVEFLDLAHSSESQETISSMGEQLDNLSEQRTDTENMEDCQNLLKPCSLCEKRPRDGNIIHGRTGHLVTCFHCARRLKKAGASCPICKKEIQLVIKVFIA
Target sequence (Q00987 whole entry, looked up): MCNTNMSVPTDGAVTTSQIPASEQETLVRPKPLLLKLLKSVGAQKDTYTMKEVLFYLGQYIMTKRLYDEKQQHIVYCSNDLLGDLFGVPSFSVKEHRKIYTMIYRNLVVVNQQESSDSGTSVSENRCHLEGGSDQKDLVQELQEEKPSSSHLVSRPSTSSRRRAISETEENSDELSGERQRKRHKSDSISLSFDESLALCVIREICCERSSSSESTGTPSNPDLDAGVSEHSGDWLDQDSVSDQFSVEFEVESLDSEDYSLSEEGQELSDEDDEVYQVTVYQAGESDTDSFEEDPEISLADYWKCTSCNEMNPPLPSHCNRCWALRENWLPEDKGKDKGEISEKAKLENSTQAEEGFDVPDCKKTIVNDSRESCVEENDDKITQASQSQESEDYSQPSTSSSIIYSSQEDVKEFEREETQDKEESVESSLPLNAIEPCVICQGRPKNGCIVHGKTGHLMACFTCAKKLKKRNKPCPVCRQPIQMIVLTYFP
CSC inhib: cancer stem cell viability inhibitors, primary screen, luminescence; cancer stem cell-like cells viability; inhibition, % at 7.5 µM; 300,000 tested, 1.1% active; in the data active = inhibition above about 75%; inconclusive = no clear call, values can overlap the other calls; tested in HMLE shEcad cells
MPTP block: mitochondrial permeability transition pore inhibitors, primary screen, biochemical, isolated mouse mitochondria, absorbance. Ca2+ swelling absorbance, 30 min. inhibition, % at 10 µM. 360,000 tested, 1.4% active;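 active = inhibition of 50% or more, scaled per plate between neutral and stimulator controls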;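 also: 0% = DMSO wells given calcium and 100% = 1 mM EGTA wells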
Beta apoptosis: inhibitors of cytokine-induced beta cell apoptosis, primary screen, luminescence | INS-1E cytokine-induced death, ATP luminescence, 48 h; percent of positive-control rescue, neutral wells zero | protection from apoptosis, % (no concentration beside the values) | 300,000 tested, 0.8% active;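 active = Every replicate reaches about 75%, or at least half do and their mean reaches it too, limit read from the data; inconclusive = At least half of replicates reach the limit but their mean does not; inactive = Under half of replicates reach the limit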;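 also: 0% = cytokine-treated negative control wells and 100% = positive control rescue; higher means more ATP so stronger rescue from cytokine killing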
Calb FLC: C. albicans growth inhibition with fluconazole, primary screen, CaCi-2 strain, Alamar Blue fluorescence; growth inhibition, % (concentration not given with the values); 300,000 tested, 0.57% active; C. albicans CaCi-2 (fluconazole-resistant clinical isolate) + fluconazole, 48 h; AID 1979, 2009;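 active = growth inhibition above about 58% in most replicates, limit read from the data, passing the limit was not always enough; inconclusive = exactly half the replicates above a set limit; inactive = most replicates below a set limit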;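 also: all wells also contain fluconazole at 8 µg/ml as a sub-toxic cotreatment; 0% = median of DMSO wells and 100% = median of geldanamycin control wells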
Numbers without * were called inactive; u = inconclusive; x = not tested or not shown.

SMILES	Mdm2 MdmX PPI	CSC inhib	MPTP block	Beta apoptosis	Calb FLC
CCNC(=O)C1(C)CCCN(Cc2cc(-c3ccccc3)n(C)n2)C1 (stereo unspecified)	x	x	-1	x	x
Cc1ccc(OCc2cc(C(=O)NC(C)Cc3cccnc3)no2)cc1C (stereo unspecified)	-48	-4	-1	-7	5
O=S(=O)(Cc1ccccc1)N1CCc2ccccc21	-33	1	x	4	100*
CCCSc1cc(N)cc([N+](=O)[O-])c1	6	x	6	-1	97*
COC(=O)[C@]12CCCCC=C1N(Cc1ccc(Cl)cc1Cl)C(=O)[C@H](CC(=O)N1CCN(C(=O)c3ccco3)CC1)C2	x	x	-1	x	x
Cc1cccc(C(=O)Nc2sc(C)c(-c3ccccc3)c2C#N)c1	-225	2	1	25	-3
CC(=O)c1ccc(OC2(C)CCN(Cc3ccc4c(c3)OCCO4)C2)cc1 (stereo unspecified)	x	x	0	x	x
O=C(Nc1ccc(F)cc1F)NC1CCN(S(=O)(=O)c2ccc(F)cc2)CC1	22	-1	-1	-4	2
O=C(NNC(=O)c1ccccc1O)c1ccc(-c2ccc([N+](=O)[O-])cc2)o1	43	-5	0	x	91*
Cc1cc(/N=C/C=C2/N(C)c3ccccc3C2(C)C)n(CCC#N)n1	x	x	-1	x	x
CC(=O)c1c(C)[nH]c(C(=O)OCc2cccc(Cl)c2)c1C	31	24	28	75*	29
COc1ccc(NC(=O)c2ccc(COc3ccccc3Br)o2)c(OC)c1	24	92*	1	0	-4
CC(C)(C)OC(=O)N1CCc2onc(-c3ccc(-n4cc(C5=CCCCC5)nn4)cc3)c2C1=O	x	x	9	x	x
CCCCC(=O)Nc1nc(C)c(-c2csc(Nc3cc(OC)ccc3OC)n2)s1	39	81*	8	3	-2
CC(C)COC(=O)c1ccc2c(c1O)C(=O)c1ccccc1C2=O	-30	21	2	85*	-4
CN(C)c1cc(N/N=C/c2ccc(Cl)cc2)nc(N(C)C)n1	x	x	3	x	98*
CCC(C)n1ncn(-c2ccc(N3CCN(c4ccc(O)cc4)CC3)cc2)c1=O (stereo unspecified)	-6	104*	1	3	5
Cc1c(NC(=O)COC(=O)CCc2c[nH]c3ccccc23)c(=O)n(-c2ccccc2)n1C	3	3	-1	-5	-6
CCN(CC)C(=O)Nc1cnc2ccccc2c1	-6	x	0	-11	-6
S=C1NC[C@H](Cc2ccccc2)N1CC1CCN(CCCC2CCCC2)CC1	x	x	-1	x	x
COc1ccc(/C=N/OCC(=O)Nc2nc3ccccc3s2)cc1	5	x	0	-1	108*
Cc1c(C(=O)Nc2ccc(-c3nnc4n3CCCCC4)cc2)oc2c1ccc1ccccc12	23	117*	2	32	4
Cc1ccc(-c2c[n+](Cc3ccc(Cl)cc3)c3n2CCC3)cc1	35	20	4	109*	20
CC(=O)c1ccc(-n2cc(-c3ccc(C(C)(C)C)cc3)[n+]3c2SCCC3)cc1	21	x	-2	50	101*
COc1cccc(NC(=O)CSc2nc3ncc(Br)cc3[nH]2)c1	44	69	6	-5	4
SMILES	Mdm2 MdmX PPI	CSC inhib	MPTP block	Beta apoptosis	Calb FLC
COc1cc(/C=C/c2noc(-c3ccccc3O)n2)ccc1OC(C)=O	-219	103*	3	-6	8
Cc1cc(C(=O)N/N=C/c2cc(Br)ccc2OC(=O)c2ccc(Br)cc2)n[nH]1	45	-22	x	91*	-6
CC(=O)NC(c1cccs1)c1cc([N+](=O)[O-])c2cccnc2c1O (stereo unspecified)	x	99*	-2	90*	81*
O=C(N/N=C/c1cccnc1)c1cccc(Cl)c1	-14	-8	4	6	4
c1ccc2c(c1)ccn1c(Cc3ccsc3)c(C3CCCCC3)nc21	x	x	2	x	x
OC(CNCCc1ccc(C(F)(F)F)cc1)COc1ccc2ccccc2c1 (stereo unspecified)	26	77*	-4	34	105*
CCn1c2ccccc2c2cc(NC(=O)c3cc(OC)cc(OC)c3)ccc21	43	84*	0	70	-11
O=Nc1c(O)n(Cc2cccc(C(F)(F)F)c2)c2ccccc12	36	10	8	-1	117*
CCOc1ccc(C(C)=O)cc1CSC(=N)N	-1	0	0	x	u
Cc1cc(Cl)ccc1C(O)c1ncc(-c2ccc(Cl)cc2)[nH]1 (stereo unspecified)	x	x	6	x	x
COc1ccc(-c2ccc(SC)nn2)cc1	-29	80*	1	60	1
CC(=O)Nc1ccc(NC(=O)CSc2ccc3nnc(CCNS(=O)(=O)c4ccc(C)cc4)n3n2)cc1	-15	-4	-1	-8	77*
CCCNC(=O)C1(C)CCCN(C/C=C/c2ccccc2)C1 (stereo unspecified)	x	x	-1	x	x
CCC(C(=O)Nc1cc(OC)c(NC(=O)c2ccccc2)cc1OC)c1ccccc1 (stereo unspecified)	-3	79*	1	9	36
CC1(C(=O)NCc2ccccc2)CN(S(C)(=O)=O)CC(=O)N1CCCN1CCOCC1 (stereo unspecified)	x	x	1	x	x
CC(=O)O[C@@]1(C)C[C@@H](O)[C@]2(O)C=CO[C@@H](O[C@@H]3O[C@H](CO)[C@@H](O)[C@H](O)[C@H]3O)[C@@H]21	1	-6	-1	-20	x
O=C1NC[C@H](CCCCN2C[C@H](Cc3ccccc3)N(Cc3ccccc3)C(=O)C2=O)N(CCC2CCCCC2)C1=O	x	x	-2	x	x
c1ccc(OCCNc2ccn3nc(-c4ccc(OCCN5CCOCC5)cc4)cc3n2)cc1	x	x	-1	x	x
CCc1ccc2[nH]c(=O)c(C3C(C#N)=C(N)Oc4c3ccc3cccnc43)cc2c1 (stereo unspecified)	34	97*	6	94*	110*
O=C(Nc1ccc2c(c1)CCC2)c1cc(S(=O)(=O)Nc2ccc(F)cc2)c(Cl)cc1Cl	45	109*	25	6	7
CC(=O)Nc1ccc(OCC(O)CN2CCN(c3ccc(C)c(Cl)c3)CC2)cc1 (stereo unspecified)	0	120*	0	12	0
O=[N+]([O-])c1ccc2c(c1)[nH]c(=S)n2-c1ccccc1	34	22	-4	-6	85*
Cc1ccc2nc(C)c3c(c2c1)OC(C(C)(Cl)Br)C3 (stereo unspecified)	10	0	3	7	-4
CCCCCCCCCCC(C(=O)O)C1(C(=O)O)CCC(=O)O1 (stereo unspecified)	x	x	-1	x	x
O=c1[nH]c(NNC(=S)NCc2ccccc2)nc2c1C1(CCCCC1)Cc1ccccc1-2	-2	106*	43	-6	u

High-throughput results from PubChem.
